Where “and” joins values, the source holds several entries; their conditions need not be identical. Equal values may be shown once. More than one record can exist for a structure, and the calls need not agree. Calls of active or inactive are those of the source. How the source made its calls: active means hit-call score of the fitted dose curve at least 0.9, where 1 is the maximum; inactive means score below 0.9.
Columns and labels:
[1] = ATG_PBREM_CIS: Attagene CIS-FACTORIAL HepG2 Assay for human Phenobarbital-responsive Enhancer Module (PBREM) (AID 2282955); details: HepG2 PBREM cis-reporter, Attagene multiplexed transcription; actives raise or lower the signal
How it was run: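 HepG2, transient MRTU transfection, 24 h dosing; RNA → oligo(dT) RT → PCR → 6-FAM extension → HpaI → CE. Bidirectional fit vs DMSO.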

[2] = molecular target: Paired box protein Pax-6 (Homo sapiens) (UniProt P26367); test: ATG_Pax6_CIS: Attagene CIS-FACTORIAL HepG2 Assay for human Paired Box 6 (PAX6) (AID 2282956); details: HepG2 CIS-FACTORIAL PAX6 reporter transcription, RNA readout; actives raise or lower the signal
Sequence of Paired box protein Pax-6 (Homo sapiens) (P26367 whole entry, looked up): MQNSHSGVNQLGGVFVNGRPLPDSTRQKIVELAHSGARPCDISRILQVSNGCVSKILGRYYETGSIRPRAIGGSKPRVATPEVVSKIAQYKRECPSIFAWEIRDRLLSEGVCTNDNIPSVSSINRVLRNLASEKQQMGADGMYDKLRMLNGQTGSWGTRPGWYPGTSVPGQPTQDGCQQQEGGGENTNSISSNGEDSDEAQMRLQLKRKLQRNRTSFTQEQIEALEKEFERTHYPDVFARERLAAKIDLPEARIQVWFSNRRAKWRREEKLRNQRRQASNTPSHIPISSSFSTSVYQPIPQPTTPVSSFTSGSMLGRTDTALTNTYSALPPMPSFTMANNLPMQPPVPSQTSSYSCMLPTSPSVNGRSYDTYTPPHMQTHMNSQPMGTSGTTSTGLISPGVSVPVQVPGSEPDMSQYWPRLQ
How it was run: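 HepG2 cells transiently transfected with multiplexed cis-promoter reporter units (endogenous TF activity) were dosed for 24 h. Reporter mRNA was quantified by RT-PCR, 6-FAM labeling, HpaI digestion and capillary electrophoresis; bidirectional fitting versus DMSO baseline.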

[3] = ATG_PXRE_CIS: Attagene CIS-FACTORIAL HepG2 Assay for human Pregnane X Receptor Element (PXRE) (AID 2282957); details: HepG2 Attagene CIS-FACTORIAL PXRE reporter, mRNA; actives raise or lower the signal
How it was run: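 HepG2 cells transiently transfected with cis-regulated multiple reporter transcription units; endogenous factor activity measured as reporter mRNA 24 h after dosing. RT-PCR, fluorescent primer extension, HpaI digestion, capillary electrophoresis; bidirectional fit versus DMSO baseline.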

[4] = ATG_PPRE_CIS: Attagene CIS-FACTORIAL HepG2 Assay for human Peroxisome Proliferator-activated Response Element (PPRE) (AID 2282958); details: HepG2 PPRE cis-element reporter, Attagene transcription factor profiling; actives raise or lower the signal
How it was run: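 Transcript-level reporter induction in transfected HepG2 cells after 24 h chemical exposure, quantified by fluorescence from RT-PCR products separated by capillary electrophoresis.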

[5] = ATG_RORE_CIS: Attagene CIS-FACTORIAL HepG2 Assay for human RAR-related Orphan Receptor Element (RORE) (AID 2282959); details: HepG2 Attagene cis-factorial RORE reporter, mRNA; actives raise or lower the signal
How it was run: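 Multiplexed reporter assay measuring mRNA induction from a cis promoter element in transiently transfected HepG2 cells after 24 h treatment. Detection via RT-PCR and capillary electrophoresis fluorescence; DMSO serves as baseline.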

[6] = ATG_Sox_CIS: Attagene CIS-FACTORIAL HepG2 Assay for human SRY-box transcription factor (SOX) (AID 2282960); details: HepG2 Attagene cis-factorial SOX reporter, mRNA; actives raise or lower the signal
How it was run: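 Cells were transfected with reporter constructs under cis-regulatory promoters, then exposed to chemicals for 24 h. Reporter transcripts were quantified by fluorescence after RT-PCR and capillary electrophoresis; activity was fitted in both directions against DMSO.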

[7] = molecular target: Transcription factor Sp1 (Homo sapiens) (UniProt P08047); test: ATG_Sp1_CIS: Attagene CIS-FACTORIAL HepG2 Assay for human Specificity Protein 1 (Sp1) (AID 2282961); details: HepG2 Sp1 cis-reporter transcription, actives raise or lower the signal
Sequence of Transcription factor Sp1 (Homo sapiens) (P08047 whole entry, looked up): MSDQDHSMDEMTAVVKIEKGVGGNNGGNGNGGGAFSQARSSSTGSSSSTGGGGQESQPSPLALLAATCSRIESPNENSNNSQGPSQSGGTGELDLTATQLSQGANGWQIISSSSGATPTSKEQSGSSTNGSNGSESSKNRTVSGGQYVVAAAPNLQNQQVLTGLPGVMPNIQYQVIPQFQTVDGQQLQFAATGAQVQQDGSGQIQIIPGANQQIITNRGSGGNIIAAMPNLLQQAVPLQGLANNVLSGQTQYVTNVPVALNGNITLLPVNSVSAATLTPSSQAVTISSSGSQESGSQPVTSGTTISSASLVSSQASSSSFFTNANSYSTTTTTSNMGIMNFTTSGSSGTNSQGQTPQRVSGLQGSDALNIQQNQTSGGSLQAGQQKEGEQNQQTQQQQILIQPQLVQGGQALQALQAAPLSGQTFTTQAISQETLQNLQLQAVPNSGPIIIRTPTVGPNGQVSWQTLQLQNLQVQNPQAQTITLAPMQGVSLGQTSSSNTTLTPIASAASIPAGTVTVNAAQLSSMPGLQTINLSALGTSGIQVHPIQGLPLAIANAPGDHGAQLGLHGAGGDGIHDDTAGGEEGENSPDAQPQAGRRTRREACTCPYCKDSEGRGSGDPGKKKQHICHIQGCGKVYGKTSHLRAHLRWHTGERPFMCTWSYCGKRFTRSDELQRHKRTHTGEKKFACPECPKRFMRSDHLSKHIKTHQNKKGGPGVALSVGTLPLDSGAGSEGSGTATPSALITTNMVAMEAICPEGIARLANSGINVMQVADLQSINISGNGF
How it was run: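 Measures mRNA induction of an Sp1-linked reporter in HepG2 cells 24 h post-dosing. Multiplexed reporters read by RT-PCR and capillary electrophoresis; DMSO serves as negative control and baseline.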

[8] = ATG_SREBP_CIS: Attagene CIS-FACTORIAL HepG2 Assay for human Sterol Regulatory Element Binding (SREBP) (AID 2282962); details: HepG2 Attagene cis-factorial SREBP reporter, mRNA; actives raise or lower the signal
How it was run: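 HepG2 cells transiently transfected with multiplexed cis-element reporter units report endogenous transcription factor activity. After 24 h of chemical exposure, reporter mRNA was quantified by RT-PCR, 6-FAM labelling, HpaI digestion and capillary electrophoresis; bidirectional fits used DMSO as baseline.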

[9] = molecular target: Signal transducer and activator of transcription 3 (Homo sapiens) (UniProt P40763); test: ATG_STAT3_CIS: Attagene CIS-FACTORIAL HepG2 Assay for human Signal Transducer and Activator of Transcription 3 (STAT3) (AID 2282963); details: HepG2, Attagene cis-factorial STAT3 reporter transcription; actives raise or lower the signal
Sequence of Signal transducer and activator of transcription 3 (Homo sapiens) (P40763 whole entry, looked up): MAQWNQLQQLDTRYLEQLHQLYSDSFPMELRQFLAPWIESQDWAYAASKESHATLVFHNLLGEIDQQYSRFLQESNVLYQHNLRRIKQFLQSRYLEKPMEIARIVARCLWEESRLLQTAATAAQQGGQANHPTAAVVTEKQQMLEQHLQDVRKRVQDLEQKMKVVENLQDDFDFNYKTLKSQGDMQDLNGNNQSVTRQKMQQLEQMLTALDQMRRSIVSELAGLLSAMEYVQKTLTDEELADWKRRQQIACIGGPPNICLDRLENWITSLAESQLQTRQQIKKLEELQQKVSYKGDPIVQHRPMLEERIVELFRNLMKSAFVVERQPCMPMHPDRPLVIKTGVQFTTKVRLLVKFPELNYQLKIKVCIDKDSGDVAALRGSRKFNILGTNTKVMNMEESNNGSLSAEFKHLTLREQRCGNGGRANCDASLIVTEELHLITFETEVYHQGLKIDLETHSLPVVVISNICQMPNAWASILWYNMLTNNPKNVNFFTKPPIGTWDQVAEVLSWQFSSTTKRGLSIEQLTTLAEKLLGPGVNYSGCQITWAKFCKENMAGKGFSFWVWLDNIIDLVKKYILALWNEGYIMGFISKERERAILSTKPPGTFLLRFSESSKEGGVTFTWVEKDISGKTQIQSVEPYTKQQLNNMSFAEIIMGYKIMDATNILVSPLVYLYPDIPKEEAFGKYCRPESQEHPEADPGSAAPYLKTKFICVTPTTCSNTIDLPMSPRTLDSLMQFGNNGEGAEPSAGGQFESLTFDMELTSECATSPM
How it was run: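 HepG2 cells transiently transfected with multiple cis-element-driven reporter units report endogenous transcription factor activity. After 24 h compound exposure, reporter mRNA is measured by RT-PCR, 6-FAM labelling, HpaI digestion and capillary electrophoresis. Fitted bidirectionally versus DMSO.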

[10] = ATG_TA_CIS: Attagene CIS-FACTORIAL HepG2 Assay for human TA Basal Promoter (AID 2282964); details: HepG2 Attagene CIS-factorial TA basal promoter reporter; actives raise or lower the signal
How it was run: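 HepG2 cells transiently transfected with multiple reporter units under cis promoter elements, reporting endogenous transcription factor activity; this endpoint tracks the TA basal promoter as background control. Reporter mRNA after 24 h dosing measured by RT-PCR/capillary electrophoresis; bidirectional fits versus DMSO.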

Measured: AC50

ClC1=C(Cl)C(Cl)(Cl)C(Cl)=C1Cl
inactive: [1] | [4] | [5] | [6] | [8] | [9] | [10]
active: [1] 13.5 µM | [2] 18.4 µM and 6.7 µM | [3] 16.2 µM and 6.82 µM | [7] 15.7 µM and 7.29 µM | [8] 11.1 µM | [9] 21.7 µM

CCCCCCC(=O)O
inactive: [1] | [2] | [3] | [5] | [6] | [7] | [8] | [9] | [10]
active: [3] 53.4 µM

COCC(C)O (configuration not stated)
inactive: [2] | [3] | [6] | [7] | [8] | [9]

Oc1cccc(O)c1
inactive: [2] | [3] | [4] | [5] | [6] | [7] | [8] | [10]

CC(O)C(=O)O (configuration not stated)
inactive: [1] | [2] | [3] | [5] | [6] | [7] | [8] | [9] | [10]

COCC(C)OCC(C)O (configuration not stated)
inactive: [1] | [2] | [3] | [4] | [5] | [6] | [7] | [8] | [10]

c1ccc2c(c1)Cc1ccccc1-2
active: [3] 72.4 µM
inactive: [2] | [5] | [6] | [7] | [8]

CC(C)(C)CC(C)(C)c1ccc(O)c(-n2nc3ccccc3n2)c1
active: [3] 1.15 µM
inactive: [1] | [2] | [4] | [5] | [6] | [7] | [8] | [10]

CC(C)(C)c1ccc(O)c(C(C)(C)C)c1
inactive: [1] | [2] | [5] | [6] | [7] | [8] | [10]
active: [3] 7.21 µM

Cc1cc(C)c(O)c(C)c1
inactive: [1] | [2] | [3] | [4] | [5] | [6] | [7] | [8] | [10]

Oc1cc2ccccc2c2ccccc12
inactive: [2] | [4] | [5] | [6] | [7] | [8]
active: [3] 3.71 µM

CCCCCCCCCCCCCCCS(=O)(=O)Oc1ccccc1
active: [3] 0.778 µM
inactive: [1] | [2] | [5] | [6] | [7] | [8] | [10]

CCN(CC)CCNc1ccc(CNC=O)c2sc3ccc(OC)cc3c(=O)c12
active: [7] 0.98 µM
inactive: [2] | [3] | [4] | [6] | [8] | [10]

O=C(/C=C/c1ccc(O)cc1)CC(=O)/C=C/c1ccc(O)cc1
active: [2] 14.6 µM | [5] 2.56 µM | [6] 25.7 µM
inactive: [1] | [3] | [4] | [7] | [8] | [10]

COC(=O)CCCCC(=O)OC
inactive: [2] | [3] | [4] | [5] | [6] | [7] | [8] | [9]

CC(C)CCCCCCOC(=O)CCCCC(=O)OCCCCCCC(C)C
inactive: [2] | [4] | [6] | [7] | [8] | [9] | [10]
active: [3] 100 µM

CN1CCC[C@H]1c1cccnc1
inactive: [1] | [2] | [3] | [5] | [6] | [7] | [8] | [9]

COc1cc(CCC(=O)CC(=O)CCc2ccc(O)c(OC)c2)ccc1O
active: [3] 8.44 µM
inactive: [1] | [2] | [4] | [5] | [6] | [7] | [8] | [9] | [10]

CC(O)CO (configuration not stated)
inactive: [2] | [3] | [4] | [5] | [6] | [7] | [8] | [9] | [10]

O=C(OCCOCCOC(=O)c1ccccc1)c1ccccc1
inactive: [1] | [2] | [3] | [4] | [5] | [6] | [7] | [8] | [10]

C=C(C)C(=O)OCCC(F)(F)C(F)(F)C(F)(F)C(F)(F)C(F)(F)C(F)(F)F
inactive: [1] | [2] | [3] | [5] | [6] | [7] | [8] | [9]

CCCCCCCCC(=O)O
inactive: [1] | [2] | [3] | [5] | [6] | [7] | [8] | [9] | [10]

CC(C)(C)c1cccc(C(C)(C)C)c1O
active: [2] 162 µM | [7] 165 µM
inactive: [1] | [3] | [4] | [6] | [8] | [9]

O=[N+]([O-])c1ccc(O)cc1
inactive: [1] | [2] | [3] | [4] | [6] | [7] | [8] | [9]

OCCC(F)(F)C(F)(F)C(F)(F)C(F)(F)C(F)(F)C(F)(F)C(F)(F)C(F)(F)F
active: [1] 52.5 µM and 222 µM | [2] 43.3 µM and 176 µM | [3] 52.1 µM and 98.7 µM | [5] 25.7 µM | [6] 33.4 µM and 150 µM | [7] 48.4 µM and 150 µM | [8] 222 µM
inactive: [5] | [8] | [9] | [10]

OC1CCC(C2CCCCC2)CC1 (configuration not stated)
inactive: [2] | [3] | [4] | [5] | [6] | [7] | [8] | [10]
active: [2] 127 µM | [3] 26.7 µM and 25.6 µM and 28.6 µM

CN(C)C=O
inactive: [1] | [2] | [3] | [5] | [6] | [7] | [8] | [10]

OC1CCCCC1
inactive: [1] | [2] | [3] | [4] | [5] | [6] | [7] | [8] | [10]

N#C[C@@H]1CC(F)(F)CN1C(=O)CNC1CC2CCC(C1)N2c1ncccn1 (some centres not stated)
inactive: [2] | [4] | [5] | [6] | [7] | [8] | [9]
active: [3] 75.6 µM

CCc1ccc(CCOc2ccc(CC3SC(=O)NC3=O)cc2)nc1 (configuration not stated)
inactive: [1] | [2] | [5] | [6] | [7] | [8] | [10]
active: [3] 6.6 µM and 1.59 µM | [8] 26.2 µM

Cc1cc(CCN2CCN(c3nsc4ccccc34)CC2)cc2c1NC(=O)CC2(C)C
active: [1] 6.35 µM | [3] 1.16 µM | [5] 6.32 µM | [7] 14.7 µM
inactive: [2] | [6] | [8] | [10]

CC(=O)CC(C)(C)O
active: [3] 25 µM
inactive: [2] | [3] | [4] | [5] | [6] | [7] | [8] | [9]

Cc1oc(-c2ccccc2)nc1CCOc1ccc(C[C@H](Nc2ccccc2C(=O)c2ccccc2)C(=O)O)cc1
inactive: [3] | [5] | [6] | [7] | [8] | [9]
active: [2] 14.4 µM

CCCCCCCCOC(=O)CCCCCCCCC(=O)OCCCCCCCC
inactive: [1] | [2] | [3] | [4] | [5] | [6] | [7] | [8] | [10]

CCCCCCCC(=O)O
inactive: [1] | [2] | [3] | [5] | [6] | [7] | [8] | [10]

C[C@@H]1C[C@H]2[C@@H]3CCC4=CC(=O)C=C[C@]4(C)[C@@]3(F)[C@@H](O)C[C@]2(C)[C@@]1(O)C(=O)COP(=O)(O)O
inactive: [2] | [3] | [4] | [5] | [6] | [7] | [8]
active: [3] 25.9 µM

NC(=O)N(O)[C@@H]1C=C[C@H](Oc2cccc(Oc3ccc(F)cc3)c2)C1
inactive: [4] | [6] | [7] | [10]
active: [2] 33 µM | [3] 12.9 µM | [5] 18.2 µM | [8] 18.3 µM

CCC(C)(C)C1CCC(O)CC1 (configuration not stated)
inactive: [1] | [2] | [4] | [6] | [7] | [8]
active: [3] 21.9 µM [middle of 4 runs]

From PubChem BioAssay (EPA / NIEHS)
